Only some compounds are listed: those with a hit (about 3.8% of all), similar ones and a draw of the others.
A549 tox: kills or reduces viability of A549 cells in Nrf2 counter-screen | A549 ARE-Fluc cells, CellTiter-Fluor viability, 18-24 h | Potency, µM (highest dose often 46 µM), hits mostly inhibitors | hit rate 0.16% among 390,000
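A549 ARE_Fluc cells in 5% FBS OPTI-MEM were exposed to compounds in concentration-response for 18-24 h at 37 deg C. Viability was read by CellTiter-Fluor fluorescence (Ex 405/Em 525) after 30 min, before the luciferase read.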
ATXN2 expr inh: ATXN2 expression inhibition; HEK-293 ATXN2-luciferase reporter, luminescence, 24 h; Potency, µM (highest dose often 57 µM), hits mostly inhibitors; hit rate 0.72% among 360,000; further: nearly all actives have a fitted effect of over 55% in size
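qHTS (up to 57 uM final) was run with 24 h compound exposure of reporter cells at 37 °C. Each well was multiplexed: SteadyGlo luminescence measured ATXN2-luciferase expression after a fluorogenic Gly-Phe-AFC viability readout (25 uM final).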
ATXN viability: viability counter-screen for ATXN expression inhibitors | AID 651635 | S2 cells (HEK-293 line with an ATXN2-luciferase reporter) viability, CellTiter-Fluor protease fluorescence, 24 h | hit rate 0.49% among 400,000 | Potency, µM (doses to about 56.7 µM), hits mostly cytotoxic; further: nearly all actives have a fitted effect of over 40% in size
Nrf2 block: inhibitors of Nrf2 signaling. A549 ARE-Fluc reporter, luciferase luminescence, 18-24 h. Potency, µM (series often up to 46 µM), hits mostly inhibitors. hit rate 2.1% among 360,000; further: nearly all actives have a fitted effect of over 60% in size
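Quantitative HTS in A549 cells stably bearing an antioxidant response element-firefly luciferase construct. Inhibition of Nrf2-driven transcription was scored by luminescence after 18-24 h of compound exposure at 37 °C.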
TGFb inhibitor: inhibitors of TGF-b signaling; HepG2 CAGA-GFP TGF-b/SMAD3 reporter, GFP fluorescence, 18 h; TGF-beta stimulated, 500 pg/mL final; Potency, µM (doses to about 46.1 µM), usual class: inhibitors; hit rate 1.2% among 410,000; further: nearly all actives have a fitted effect of over 65% in size
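TGF-beta reporter screen: HEPG2 CAGA-GFP, 1% FBS, 500 pg/mL TGF-beta final, 18 h; per-cell GFP summed per well; curves fitted and categorized by class.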
HepG2 tox: kills HepG2 cells in TGF-b inhibitor counter-screen; HepG2 CAGA-GFP viability, ATP luminescence, 18 h; Potency, µM (highest dose often 46.1 µM), hits mostly cytotoxic; hit rate 0.76% among 410,000; AID 588856
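CellTiter-Glo luminescence gave cytotoxicity after 18 hours at 37 degrees C. The cells were HepG2 CAGA-GFP in 1% FBS DMEM, stimulated with 500 pg/mL TGF-beta after compound addition. %Activity was normalised to no-cell wells (complete cell-killing) and DMSO (no toxicity), and curves were fitted and classified.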
Large screens that a line does not name were inactive. The call rests on the fitted dose curve; in most records, active means well fitted curve in the direction sought with a large enough effect; inconclusive means small, poorly fitted or top-dose-only effect, or another doubt; inactive means no such curve, though single readings can be large; an effect the other way counts as inactive or inconclusive.

O=C(NCCc1cccs1)c1ccc(Cn2c(SCc3ccc(F)cc3)nc3cccnc32)cc1	A549 tox inconclusive, Nrf2 block 18µM, TGFb inhibitor inconclusive (no result: ATXN2 expr inh, ATXN viability)
Cn1nnnc1Sc1ncnc2scc(-c3ccc(N)cc3)c12	none (no result: ATXN2 expr inh, ATXN viability, TGFb inhibitor, HepG2 tox)
NC(=O)C1CCN(c2nc(-c3cccc(Cl)c3)cs2)CC1	TGFb inhibitor inconclusive, HepG2 tox 6.3µM
CC(=NNC(=S)N1CC2CCC(CC2)C1)c1cccc(C)n1	A549 tox 9.2µM, ATXN viability inconclusive, Nrf2 block inconclusive, TGFb inhibitor inconclusive
CC1(C)SC2c3ccccc3C(=O)N2[C@@H]1C(=O)O (stereo partly drawn)	none
S=c1ncc2n[nH]nc2[nH]1	none (no result: A549 tox, ATXN2 expr inh, ATXN viability, Nrf2 block)
COc1cccc(O)c1CN1CCCC(C(=O)c2cccc(C(F)(F)F)c2)C1 (stereo not drawn)	TGFb inhibitor 15.8µM
O=C(O)C1OC1(c1ccccc1Cl)c1ccccc1Cl (stereo not drawn)	TGFb inhibitor inconclusive
CCOc1ccc(-c2nc(CSCC(=O)N3CCN(c4cccc(C(F)(F)F)c4)CC3)c(C)o2)cc1	A549 tox inconclusive, TGFb inhibitor inconclusive (no result: ATXN2 expr inh, ATXN viability, Nrf2 block)
NCCNc1ccc([N+](=O)[O-])c(Sc2nc3ccccc3[nH]2)c1	ATXN viability inconclusive
CC(C)N1CCN(C(=O)c2ccc([N+](=O)[O-])cc2)CC1	HepG2 tox 11µM (no result: ATXN2 expr inh)
Cc1cc(OCc2cc(C(=O)NC(C)c3c(C)nn(C)c3C)no2)cc(C)c1Cl (stereo not drawn)	ATXN2 expr inh inconclusive, TGFb inhibitor 11µM
Cc1ccc(-c2nnc(Nc3ccc(O)cc3)c3ccccc23)cc1S(=O)(=O)NCC1CCCO1 (stereo not drawn)	ATXN viability inconclusive, Nrf2 block inconclusive, TGFb inhibitor 6.3µM
O=C(OCC(=O)N1CCOCC1)c1cc(-c2ccccc2)nc2ccccc12	ATXN viability inconclusive
COc1cc(CNc2ccc(O)cc2)cc(Br)c1OCc1ccccc1	Nrf2 block inconclusive, TGFb inhibitor 22µM (no result: ATXN2 expr inh)
COc1ccccc1NC(=O)C(NC(=O)OC(C)(C)C)C(C)OCc1ccccc1 (stereo not drawn)	Nrf2 block 23µM
CCOCCCN(C(=O)c1snc(C(N)=O)c1N)C(C(=O)NC1CCCC1)c1ccc(OC)cc1 (stereo not drawn)	none
Nc1cc(-c2ccc(Br)cc2)nn1Cc1ccccc1	ATXN viability inconclusive, Nrf2 block 10µM
Cc1ccc(C(=O)N2CCCC(C(=O)c3ccc(Oc4ccccc4)cc3)C2)cn1 (stereo not drawn)	A549 tox inconclusive, ATXN2 expr inh inconclusive, ATXN viability inconclusive, Nrf2 block 16µM
CC(Sc1nnc2n1CCCCC2)C(=O)Nc1ccc(S(N)(=O)=O)cc1 (stereo not drawn)	none
CCOC(=O)c1c(C)n(-c2ccc(C)cc2)c2c(C(C(C)=O)C(=O)O)c(Br)c(O)c(O)c12 (stereo not drawn)	TGFb inhibitor inconclusive
CCC(C(=O)NCc1ccc(OC)c(OC)c1)n1nc(C)c2c(C)n(-c3ccc(C)cc3)nc2c1=O (stereo not drawn)	Nrf2 block 26µM, TGFb inhibitor inconclusive (no result: ATXN2 expr inh, ATXN viability)
O=C(N/N=C/c1ccco1)C1CC1c1ccccc1 (stereo not drawn)	none
C[C@@H](CO)NC(=O)c1nc[nH]c1C(=O)N[C@H](C)c1ccccc1	none (no result: A549 tox, Nrf2 block)
COc1ccc(C2=Nn3c(nnc3-c3ccccc3C(F)(F)F)SC2)cc1OC1CCOC1 (stereo not drawn)	Nrf2 block inconclusive
Nc1ncn([C@@H]2O[C@H](CO)[C@@H](O)[C@@H]2O)c(=O)n1	ATXN2 expr inh 5.44µM (no result: A549 tox, ATXN viability, Nrf2 block, TGFb inhibitor, HepG2 tox)
O=C1Nc2cc(C(=O)NCCN3CCCCCC3)ccc2S/C1=C/c1ccccc1F	ATXN viability inconclusive, TGFb inhibitor 10µM, HepG2 tox 8.9µM (no result: A549 tox, ATXN2 expr inh, Nrf2 block)
CCOC(=O)N1CCC(NC(=O)C2CCCN(Cc3nc(-c4cccc(Cl)c4)oc3C)C2)CC1 (stereo not drawn)	Nrf2 block 16µM
Cc1ccc(Cn2ccsc2=NC(=O)CCl)cc1	ATXN2 expr inh inconclusive, ATXN viability 0.794µM, TGFb inhibitor inconclusive

Bioassay records deposited in PubChem BioAssay by National Center for Advancing Translational Sciences (NCATS).
